Assay outcomes (PubChem)
CHX counter = Cycloheximide Counterscreen for Small Molecule Inhibitors of Shiga Toxin; cell reporter, cycloheximide protein synthesis inhibition counterscreen; max response, %; actives 12% (n = 300,000); in the data active = max response mostly above about 13%, no sharp cut-off; inactive = mostly below about 14%; also: read at 38.3 µM for the half of the compounds with a filed dose; 0% is about no effect
FMDV inh = High Throughput Screening for Foot and Mouth Disease Virus Antivirals. FMDV antiviral cell-based qHTS. Potency, µM (series often up to 57.9 µM), for the others: at the top dose activity change, negative = inhibition, most hits filed as inhibitors. actives 1.2% (n = 410,000). AID 1159524, 2015; calls by dose curve; tested in HEK293T cells; also: read-out not given here; potency is read from the fitted curve at half-maximal effect; % is scaled to controls: 0 for no effect and ±100 for the full control effect; nearly all actives have a fitted effect of over 45% in size
Sm TGR inh = qHTS Assay for the Inhibitors of Schistosoma Mansoni Peroxiredoxins. purified TGR, DTNB reduction, TNB absorbance 405 nm. Potency, µM (titrated, usually from 114 µM), for inactives: at the highest dose activity change, negative = inhibition, hits mostly inhibitors. actives 3% (n = 360,000). AID 485364, 2010; active = well fitted inhibition curve with a large enough effect; inconclusive = small, poorly fitted or top-dose-only effect; inactive = no such curve, though single readings can be large or run the other way; also: potency is read from the fitted curve at half-maximal effect; % is scaled to controls: 0 for no effect and ±100 for the full control effect; nearly all actives have a fitted effect of over 60% in size
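Kinetic colorimetric format: TGR-catalysed, NADPH-driven DTNB reduction monitored via TNB absorbance. Enzyme dispensed at 20 nM; compound exposure 15 min at room temperature before reaction start.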
Shiga toxin inh = A qHTS for Small Molecule Inhibitors of Shiga Toxin; Vero cells, Shiga toxin protein synthesis inhibition reporter; inhibition, % at 38.7 µM; actives 9.2% (n = 290,000); AID 2315, 2010; in the data active = inhibition mostly above about 28%, no sharp cut-off; inactive = mostly below about 43%; also: 0% is about no effect
Starred values were filed as active, the others as inactive; ? = inconclusive; / = not tested or not shown. Only some compounds are listed: those with a hit (about 12% of all), similar ones and a draw of the others.

SMILES	CHX counter	FMDV inh	Sm TGR inh	Shiga toxin inh
COc1ccc(C2=Nc3cccc4cccc(c34)N2)cc1	5	/	50µM*	19
Cc1ccc(N=C2NC(=O)/C(=C/c3cn(C)c4ccccc34)S2)cc1C	-2	0%	-4%	-4
CC(C)N1C(=O)/C(=C/C=C/c2ccco2)C(=O)N(Cc2ccco2)C1=O	15	18µM*	3.5µM*	18
O=C(/C=C/c1cccc([N+](=O)[O-])c1)n1cnc2ccccc21	-2	14µM*	6%	-8
O=C(c1cnc2nc3ccccc3n2c1)c1cc(F)ccc1O	14*	52%	-31%	11
COc1ccccc1N1CCN(C2CC(=O)N(c3cccc(Cl)c3)C2=O)CC1 (centres undefined)	-3	-17%	40µM*	/
O=C(CSc1nccn1Cc1ccco1)Nc1cccc(F)c1	27*	20%	13%	39*
Cc1occc1C(=O)O/N=C(\N)c1ccccc1	51*	-47%	-3%	72*
Cc1cccc(Cn2cc3c(=O)n(CC(=O)Nc4c(C)cccc4C)nc-3c3cc(F)ccc32)c1	/	-5%	3%	/
COCCNC(=O)c1sc2nc(-c3ccccc3)cn2c1C	29*	25%	?	70*
COC(=O)C1=COC(C)C2CN3CCC4(C(=O)Nc5ccccc54)C3CC12 (centres undefined)	-5	0%	4%	-10
Cc1ccc(CCNc2nc3c(S(=O)(=O)c4ccccc4)nnn3c3ccsc23)cc1	/	-7%	32µM*	/
CC(C)(C)C1CCC2(CC1)NC(=S)N(c1ccccc1)N2 (centres undefined)	24*	27%	-19%	42*
CC1(C)CCC(=O)N2CC[C@H]3C[C@H](OC(=O)Nc4ccc5c(c4)OCO5)C[C@@H]1[C@H]32	20*	65%	-24%	23*
Cc1ccc(C)n1C(CC(=O)O)c1ccc(C#N)cc1 (centres undefined)	1	-5%	40µM*	-11
CCOC(=O)Cn1c(=O)n(C2CCCCC2)c2nc(-c3ccc(OCC)cc3)nc(C(N)=O)c21	/	-3%	-1%	/
COc1ccc(/C=N/n2c(-c3ccccc3)n[nH]c2=S)cc1	-4	-24%	14%	-9
O=C(c1ccc2ncsc2c1)N1CCCCC1	2	-4%	-1%	-20
O=C(NCc1ccccc1)Nc1cccn(Cc2ccccc2Cl)c1=O	3	?	/	50*
COc1ccc(Cn2c(O)c(/C=N/NC(=O)c3ccncc3)c(=O)[nH]c2=O)cc1	-3	-16%	?	-6
O=[N+]([O-])c1ccc(-c2ccc(S(=O)(=O)NCCN3CCCC3)cc2)cc1	-2	-24%	-8%	-13
CCCCOc1cccc(C(=O)N(Cc2ccc(C)o2)c2ccccn2)c1	/	-27%	-7%	/
O=C(CC(=O)c1ccccc1)Nc1ccccc1C(F)(F)F	32*	11%	11%	30
O=[N+]([O-])c1cc(Br)c(O)c(C=Nc2ccc(N3CCOCC3)cc2)c1	11	-18%	-10%	27
Cc1ccc(C(=O)NCCSc2snnc2C)cc1	54*	27%	0%	71*
SMILES	CHX counter	FMDV inh	Sm TGR inh	Shiga toxin inh
CCc1nc(NC(C)(C)C)c2cnn(-c3ccccc3)c2n1	41*	0%	-3%	99*
O=C(N1CCN(c2ccccn2)CC1)C(Cl)(Cl)Cl	28*	3%	2%	34*
O=C(CCn1cnnn1)Nc1ccc(F)cc1	26*	23%	27%	66*
COCc1c(C(=O)NC2CCCC2)cnn1-c1nccc(-c2ccco2)n1	/	18%	/	/
O=C(CSc1nccn1Cc1ccco1)Nc1ccc(OC(F)(F)F)cc1	/	42%	-5%	/
O=C(CSc1ccc(Cl)cc1)c1ccco1	42	19%	5.6µM*	65*
Cc1cc(N2C(=O)C=CC2=O)c([N+](=O)[O-])cc1C	-2	?	0.71µM*	12
N#C/C(=N/Nc1ccc(OC(F)(F)F)cc1)C(N)=S	57*	10%	-18%	75*
Cc1ccc(-n2ncc3c2ncn2c(C)nnc32)cc1C	30*	/	-1%	63*
Cc1cc(/C=C2\SC(=Nc3ccc(F)cc3)NC2=O)c(C)n1-c1ccc(S(N)(=O)=O)cc1	-3	35µM*	-19%	-25
C/C(=N\NC(=O)c1ccccc1C)c1ccc(NC(=O)c2cccs2)cc1	46*	-13%	11%	114*
COc1cccc(OCCCOc2ccc([N+](=O)[O-])cc2Cl)c1	16	-4%	7%	2
O=[N+]([O-])c1ccc(NC(=S)NCCc2ccccc2)cc1	28*	36%	-30%	64*
COc1ccc2c(c1)c1c(c(=O)n(-c3ccc(F)c(Cl)c3)c(=O)n1Cc1ccccc1C)n2C	/	7%	-4%	/
Cc1ccc(C(=O)SC2=NCCS2)cc1	-4	35µM*	-6%	-3
COc1cccc(C(=O)Nc2cc3c(cc2Cl)OCCCO3)c1	76*	-4%	-4%	84*
CC(=O)c1ccc(N2CCN(c3ncnc4c3cnn4C)CC2)cc1	/	?	-1%	/
CCOC(=O)CSc1cc(C)nc2ccc(OC)cc12	-4	-11%	6%	-24
O=C(c1cc2ccccc2oc1=O)N1CCN(c2ccccn2)CC1	-1	-4%	2%	2
O=C(Nc1ccc2c(c1)OCO2)Nc1ccccc1F	57*	0%	0%	109*
COc1cccc(Nc2ncc3ncc(=O)n(C[C@H]4CCCO4)c3n2)c1	/	0%	/	/
O=C(NCCCc1ccccc1)Nc1cccc(Cl)c1	35*	-22%	8%	24*
COc1cccc(C(=O)Nc2nc3c(s2)CCCC3)c1	/	-30%	6%	/
O=C(OC1CCN(CCCl)CC1)C(c1ccccc1)c1ccccc1	/	16µM*	-29%	/
Cc1ccccc1-c1nnc(-c2cccs2)o1	58*	62%	25%	85*
SMILES	CHX counter	FMDV inh	Sm TGR inh	Shiga toxin inh
COc1ccc(Cl)cc1NC(=O)CSc1nc2ccccc2nc1N1CCCCC1	/	-18%	3%	/
Cc1cccc(NC2=C(NCCO)C(=O)c3ccccc3C2=O)c1	2	?	-13%	25
CCSc1nc(N)c(C#N)c(-c2ccco2)c1C#N	1	-16%	-14%	23
Cc1cc(NC(=O)c2cc(C(C)C)on2)nn1Cc1ccc(Cl)cc1	15	-28%	-2%	50
C/C(=N\NC(=O)C(N)=O)c1ccc(Br)cc1	-1	12%	0%	13
CCc1ccccc1NS(=O)(=O)c1ccc2[nH]cc(C(=O)N(CC)Cc3ccccc3)c(=O)c2c1	/	0%	3%	/
COC(=O)c1ccc(-n2c(CCC(=O)O)ccc2-c2ccc(C)cc2)cc1	-4	?	28µM*	-1
O=[N+]([O-])c1c(NCCCO)cc(N2CCCCCC2)c2nonc12	-2	-17%	11µM*	-8
Cn1c(O)c(/C=C2\N=c3ccccc3=C2CCNC(=S)NC2CC2)c(=O)n(C)c1=O	-1	13µM*	5.6µM*	9
